SMN2 splice up: enhancers of SMN2 splice variant expression | HEK293 SMN2-luciferase splicing reporter, luminescence, 30-36 h | Potency, µM (titrated, usually from 46.1 µM), actives largely listed as activators | 2.8% of 210,000 active | AID 1458; also: nearly all actives have a fitted effect of over 55% in size
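qHTS luciferase splicing reporter: luminescence rises when SMN2 exon 7 is included in transfected HEK293 cells. Compound exposure lasted 30-36 h at 37C, with 4.5 mM final sodium butyrate as control, followed by a ONE-Glo read.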
Rab9 prom act: Rab9 promoter activation; Huh7 Rab9 promoter-luciferase reporter, luminescence, 24 h; Potency, µM (highest dose often 9.22 µM), most hits filed as activators; 2.8% of 320,000 active; AID 485297; also: nearly all actives have a fitted effect of over 60% in size
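Luminescence read-out: Huh7 cells stably expressing Rab9-luciferase, treated 24 h with compound at 37 °C, then lysed with luciferase reagent for 10 min at ambient before reading.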
ELG1 genotox: induces genotoxicity in HEK293T cells with luciferase-tagged ELG1. HEK293T ELG1-luciferase reporter, luminescence, 16 h. Potency, µM (doses to about 46 µM), most hits filed as activators. 1.3% of 330,000 active; also: nearly all actives have a fitted effect of over 60% in size
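Step 1: seed 2,000 HEK293T ELG1-luciferase cells per well. Step 2: add compound or DMSO, incubate 16 hr at 37 °C. Step 3: ONE-Glo, 30 min at room temperature, read luminescence.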
NPC1 prom act: NPC1 promoter activation | Potency, µM (titrated, usually from 9.22 µM), actives largely listed as activators | Huh7 NPC1 promoter luciferase reporter, 24 h | 2.4% of 320,000 active; also: nearly all actives have a fitted effect of over 60% in size
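NPC1 promoter–luciferase Huh7 cells; 24 h compound; luminescence.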
FLuc modulator: counter-screen for miR-21 project: firefly luciferase inhibitors or activators; P08659; purified FLuc, Km substrates, luminescence inhibition; Potency, µM (top dose mostly 57.5 µM), most hits filed as inhibitors; 6.9% of 360,000 active; also: nearly all actives have a fitted effect of over 55% in size
Target sequence (P08659 whole entry, looked up): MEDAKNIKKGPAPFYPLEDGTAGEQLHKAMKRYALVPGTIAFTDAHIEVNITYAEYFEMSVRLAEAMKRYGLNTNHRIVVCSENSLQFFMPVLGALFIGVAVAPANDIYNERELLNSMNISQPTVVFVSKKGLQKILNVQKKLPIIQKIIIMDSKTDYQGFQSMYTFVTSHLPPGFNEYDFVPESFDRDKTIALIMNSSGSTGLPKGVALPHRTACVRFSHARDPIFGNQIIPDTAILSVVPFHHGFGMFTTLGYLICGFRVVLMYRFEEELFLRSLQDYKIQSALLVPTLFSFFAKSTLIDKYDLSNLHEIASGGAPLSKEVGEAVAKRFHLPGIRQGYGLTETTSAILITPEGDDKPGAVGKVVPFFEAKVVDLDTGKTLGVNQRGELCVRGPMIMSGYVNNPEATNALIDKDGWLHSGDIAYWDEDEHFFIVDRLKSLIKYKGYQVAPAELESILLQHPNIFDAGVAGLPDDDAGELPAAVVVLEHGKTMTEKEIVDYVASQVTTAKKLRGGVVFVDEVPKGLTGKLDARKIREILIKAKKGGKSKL
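Purified P. pyralis luciferase (10nM final) with 10uM D-luciferin and 10uM ATP (Km levels) in 50mM Tris acetate pH 7.5, 10mM Mg acetate, 0.01% Tween-20, 0.05% BSA; qHTS 6-point titration, ~60 µM downward; luminescence read.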
Hits are given with their value; n = inactive; u = inconclusive; x = no result given; [ ] = another dose, or the depositor's remark. Most compounds without a hit are left out; they make up all but 7.4% or so of the library. Calls follow the shape of the dose curve; as a rule, active = well fitted curve in the direction sought with a large enough effect; inconclusive = small, poorly fitted or top-dose-only effect, or another doubt; inactive = no such curve, though single readings can be large; an effect the other way counts as inactive or inconclusive.

SMILES	SMN2 splice up	Rab9 prom act	ELG1 genotox	NPC1 prom act	FLuc modulator
Cc1ccc(C(=O)c2sc(Nc3ccc(F)cc3)nc2N)c(C)c1	x	x	x	x	n
CC(C)NC(=O)NC(=O)COc1c(F)c(F)cc(F)c1F	n	n	n	n	n
Cc1cccc(-c2nc3sc(C)cc3c(=O)o2)c1	x	n	n	n	2.7µM
CCOC(=O)c1oc2c(c1C)-c1nn(Cc3ccc(Cl)cc3)cc1CC2	n	x	x	x	n
CCOc1ccc2oc(C(=O)Nc3ccc4c(c3)OCO4)c(C)c2c1	x	2.8µM	u	3.2µM	5.4µM
Cn1cccc1/C=N/NC(=O)c1cccc(OC(F)(F)C(F)F)c1	n	n	n	n	21µM
CCc1cc(C(=O)N(Cc2ccccc2)c2c(N)n(CCOC)c(=O)[nH]c2=O)sc1C	x	n	n	n	n
COCCNC(=O)CSc1nc2cc3c(cc2c(=O)n1CCCCCC(=O)NCCc1ccc(OC)c(OC)c1)OCO3	x	x	x	x	n
Cc1ccc2nc(SCC(=O)Nc3ccc(C#N)cc3)[nH]c2c1	n	x	x	x	n
Cc1nn(-c2ccccc2)c(N)c1N=O	x	n	n	n	n
COc1ccc(C(=O)NCc2nnc(SCC(=O)NCc3ccco3)o2)cc1	x	n	n	n	n
COc1ccccc1/C=C1\CCC(C2CCCC2)C1=O (stereo not given)	x	n	n	n	19µM
CCCN(/C=N/c1sc2c(c1C#N)CCCCC2)CCC	n	n	n	n	19µM
CCOc1ccccc1-n1nnnc1SCC(=O)O	x	n	n	n	n
CC1(C)CC(=O)c2sc(NC(=O)c3ccccc3)nc2C1	13µM	0.71µM	u	0.45µM	1.9µM
CCOc1ccc(C(=O)NCC(c2ccco2)S(=O)(=O)c2cccs2)cc1 (stereo not given)	x	x	x	x	n
Cc1ccc(SCC(=O)OCC(=O)NCCc2ccc(S(N)(=O)=O)cc2)c(C)c1	x	x	n	x	x
Fc1ccccc1N=C1NN=C(c2ccccc2)CS1	13µM	u	u	2.5µM	13µM
CC(=O)c1ccc(NC(=O)c2ccn[nH]2)cc1	11µM	3.5µM	10µM	2µM	9.5µM
N#C/C(=C\c1c[nH]c2ccccc12)C(=O)NC1CC1	x	u	u	3.5µM	7.6µM
CCOC(=O)c1sc(-c2ccccc2)cc1N	u	u	13µM	u	13µM
NC(=O)C1CCN(C(=O)COc2ccc3ccccc3c2Br)CC1	x	n	n	n	n
COC(=O)c1sc(NC(=O)COc2ccccc2OC)nc1C	n	n	n	n	u
CC(C)(C)OC(=O)C[C@@H]1C/C=C\C[C@H](CC(=O)N[C@H](CO)Cc2ccccc2)C(=O)N[C@@H](Cc2c[nH]c3ccccc23)COC1=O	x	x	n	x	x
CNC(=S)N1CCN(c2nc(-c3ccc(Cl)cc3)cs2)CC1	x	n	n	n	u
SMILES	SMN2 splice up	Rab9 prom act	ELG1 genotox	NPC1 prom act	FLuc modulator
CSc1cccc2sc(NC(=O)C3=COCCO3)nc12	x	n	n	n	n
O=C(COc1ccccc1[N+](=O)[O-])N1CCCc2ccccc21	x	n	n	n	n
O=C(CN1C(=O)/C(=C/c2cccc(Br)c2)SC1=S)NCCCN1CCOCC1	x	n	n	n	21µM
CS/C(N)=N/N=C/c1cc(Br)cc(Br)c1O	x	n	n	n	26.9µM
CCOC(CNC(=O)c1ccc2nc(N3CCC(C)CC3)sc2c1)OCC	n	u	u	u	17µM
C=CCn1cccc(C(=O)Nc2ccc(C)c(C)c2)c1=O	x	2.24µM	u	1.58µM	10.7µM
O=C(Nc1ccc(NC(=O)c2ccc(Cl)cc2Cl)cc1)c1ccc2c(c1)OCO2	x	n	n	n	n
COc1ccc(NC2CCCN(C(=O)C3(C)CCCCC3)C2)cc1 (stereo not given)	x	n	n	n	n
O=C(CSc1nnc(-c2ccncc2)n1-c1ccccc1)Nc1ccc(Br)cc1	x	x	x	x	n
Cc1ccc(/C=C(\C#N)c2nc(-c3cc4c(ccc5ccccc54)oc3=O)cs2)cc1	n	x	x	x	n
CCn1c(=O)cc(SCC(=O)NCCc2cc(OC)ccc2OC)c2ccccc21	n	x	x	x	n
COc1ccc(Cl)cc1C(=O)O/N=C(\N)c1ccc(Cl)cc1	n	n	n	n	17µM

Screening data from PubChem BioAssay.
